aSyn UTR act: Activators via SNCA 5'UTR binding, MLPCN. alpha-synuclein 5'UTR reporter, activators screen. 300,000 tested, 7.1% active. activity score, % (tested at 7.5 µM), hits read low. AID 1814; in the data active = activity score below about -60%
* marks the source's active call; other numbers are inactive results. These entries were drawn from the full list.

SMILES	aSyn UTR act
O=C(NNC(=S)Nc1ccc(Cl)cc1)c1ccccc1	-87*
O=[N+]([O-])C(/C=C(\Cl)[N+](=O)[O-])=C(N1CCCCC1)N1CCCCC1	-69*
Cc1ccc(C2CCN(C(=O)Nc3ccc(F)cc3)C2)cc1 (stereo not drawn)	-125*
COc1ccc(-c2cc(-c3ccc(OC)c(OC)c3)n[nH]2)c(O)c1	-163*
CCCn1c(CN2CCN(C(=O)OCC)CC2)nc2cc(NC(=O)C(C)C)ccc21	-70*
COc1cc(/C=C/[N+](=O)[O-])ccc1OCc1cccc(C(=O)O)c1	97
Cc1ccc(-c2cc3c(nn2)-c2ccccc2C3=O)cc1	86
O=C(NCc1ccccc1)C1CCN(S(=O)(=O)c2cc([N+](=O)[O-])ccc2Cl)CC1	-67*
CC(C)C1CC(=O)NC(SCC(=O)Nc2ccc(Br)cc2)=C1C#N (stereo not drawn)	-74*
[O-][n+]1c2c(nc3c1-c1ccccc1C3O)CCCC2 (stereo not drawn)	-77*
COc1ccc(C(=O)NOCc2ccccc2)cc1	-74*
CCOc1cccc(-c2nc3cc(C)ccc3o2)c1	-153*
COc1ccc(C2(C)NC(=O)N(CC(=O)Nc3ccc(-c4nc5ccc(C)cc5s4)cc3)C2=O)cc1 (stereo not drawn)	-191*
c1ccc(CSc2ccc(-c3cccs3)nn2)nc1	-102*
Cc1ccc(CNc2ccc3c(c2)nc(C)n3C)cc1	-64*
C#CCSc1nnc(-c2ccc(O)cc2)o1	-138*
CNc1ccc(/C=C2\COc3ccccc3C2=O)cc1[N+](=O)[O-]	-118*
Cc1ccc(-c2nc3ccccc3[nH]2)cc1NC(=S)NC(=O)c1ccccc1Br	-67*
Cc1cnc(C(=O)Nc2nnc(C3CC3)s2)cn1	-97*
O=C(CCc1nnc(CCc2c[nH]c3ccccc23)o1)NC1CCC1	-133*
COc1ccc(C(=O)c2c(C(F)(F)F)oc3c2C(=O)c2ccccc2C3=O)cc1	109
S=c1nc(-c2ccc(Br)cc2)oc2c1CCCC2	-184*
Cc1noc(C)c1-c1nnc(-c2ccc(C(F)(F)F)cc2)o1	-66*
COc1cccc(C(=O)N=c2sc3c(C)ccc(OC)c3n2C)c1	-209*
C/C(=C\C(=O)c1ccc(C)o1)Nc1ccc2c(c1)OCO2	-170*
SMILES	aSyn UTR act
c1ccc(-c2nnc(SCCC3OCCCO3)o2)cc1	-111*
Cc1ccc2nc(-c3cccc(NC(=O)c4ccco4)c3)[nH]c2c1	-121*
Cc1ccc(-c2noc(-c3ccoc3C)n2)cc1	-186*
COc1ccc2[nH]c3c(NCCC4=CCCCC4)ncnc3c2c1	-195*
O=C(NCC1CC1)Nc1ccc(Cl)cc1	-79*
Clc1ccc(/C=N/Nc2nnc(-c3ncc[nH]3)c3ccccc23)cc1	-169*
Cc1csc(=NC(=O)c2ccccc2)n1C	-126*
CN1CCN(/N=C/c2ccc(-c3ccc([N+](=O)[O-])cc3Cl)o2)CC1	-104*
N/C(=N\OC(=O)CCc1ccccc1)c1ccccc1Cl	-70*
Cc1ccc(-c2noc(CN3CCCCC3)n2)cc1	-126*
C=C(C)CNC(=O)CCc1nnc(C2(c3ccc(Cl)cc3)CCC2)o1	-98*
CN(Cc1nccn1C)C(=O)c1ccc2nc(Cc3ccccc3F)oc2c1	-126*
CCCC(=O)Nc1ccc(-c2csc(N/N=C\c3ccncc3)n2)cc1	-116*
Cc1ccc2nc(NC(=O)CN3C(=O)NC4(CCCCC4)C3=O)sc2c1	-82*
O=C(Nc1ccc2c(c1)OCO2)c1cccc(F)c1	-183*
COc1ccc(C(=O)NCCC2=CCCCC2)cc1OC1CCN(C(C)C)CC1	-74*
COc1cc(/C=C(\C#N)c2nc3ccccc3[nH]2)ccc1OC(=O)c1ccco1	-174*
COCCN1C(=O)/C(=C/c2ccc(N3CCCC3)cc2)SC1=S	-85*
O=C(Nc1cccc(-c2nnc(-c3ccccc3)o2)c1)C1CCCCC1	-105*
Oc1ccc2c(c1)oc1cc(O)ccc12	-178*
Cc1ccc2nc(NC(=O)Cn3cc4c(n3)CCCCC4)sc2c1	-108*
CCOc1ccc(S(=O)(=O)N/N=C2/CC(c3ccccc3)Oc3ccccc32)cc1 (stereo not drawn)	-66*
CCCCNS(=O)(=O)c1ccc(NC(=O)c2cccs2)cc1	-66*
O=C(COC(=O)c1cccnc1Cl)Nc1nc(-c2ccccc2)cs1	-63*
CCOC(=O)c1ccc(NC(=O)C2C3CCC(C3)C2C(=O)O)cc1 (stereo not drawn)	-62*
SMILES	aSyn UTR act
CCOc1ccc2nc(NC(=O)C34CC5CC(CC(NC(C)=O)(C5)C3)C4)sc2c1	-132*
Cc1cccc(NC(=O)c2ccc(-c3ccccc3[N+](=O)[O-])o2)c1	-85*
CCn1c(O)c(C=NC2CCCC(C)C2C)sc1=S (stereo not drawn)	-133*
CC(=O)c1cnc(Nc2ccc(C)cc2)s1	-122*
Cc1cccc(N=Nc2c(O)[nH]c3ccc(Br)cc23)c1	-72*
Cc1ccc(C(=O)COC(=O)c2ccc(O)cc2)cc1	-182*
CCOC(=O)c1nn(-c2ccc(C)c(C)c2)c(=O)c2c(N)scc12	46
Cc1c(OCC(F)(F)F)ccnc1CS(=O)c1nc2ccccc2[nH]1 (stereo not drawn)	-99*
CCCC(=O)NC(c1ccccc1Cl)c1ccc2cccnc2c1O (stereo not drawn)	68
COc1ccc(/C=N/NC(=O)c2ccoc2C)cc1CN1CCN(c2ccc(F)cc2)CC1	-79*
CS(=O)(=O)N1CCN(c2ccc(NC(=O)c3ccc([N+](=O)[O-])o3)cc2)CC1	72
O=C(Nc1ccccc1Cl)C(=O)c1cn(CC(=O)N2CCOCC2)c2ccccc12	-125*
